Measured values reported in PubChem BioAssay AID624481 (The Scripps Research Institute Molecular Screening Center, 2012).
A number with no mark means an inactive call. Active and inactive are the calls of the source. Rule as the data show it: active = inhibition above about 50%; inactive = the rest.

Molecular target: Prolyl endopeptidase-like (Mus musculus) (UniProt Q8C167)
Assay: mouse PREPL enzyme inhibition by screening hits – biochemical, gel-based competitive ABPP, fluorescence, HTS hits, PREPL inhibitor project (AID 624481)
Details: purified mouse PREPL, at 20 µM, stronger effect = higher value

Sequence of Prolyl endopeptidase-like (Mus musculus) (Q8C167 whole entry, looked up): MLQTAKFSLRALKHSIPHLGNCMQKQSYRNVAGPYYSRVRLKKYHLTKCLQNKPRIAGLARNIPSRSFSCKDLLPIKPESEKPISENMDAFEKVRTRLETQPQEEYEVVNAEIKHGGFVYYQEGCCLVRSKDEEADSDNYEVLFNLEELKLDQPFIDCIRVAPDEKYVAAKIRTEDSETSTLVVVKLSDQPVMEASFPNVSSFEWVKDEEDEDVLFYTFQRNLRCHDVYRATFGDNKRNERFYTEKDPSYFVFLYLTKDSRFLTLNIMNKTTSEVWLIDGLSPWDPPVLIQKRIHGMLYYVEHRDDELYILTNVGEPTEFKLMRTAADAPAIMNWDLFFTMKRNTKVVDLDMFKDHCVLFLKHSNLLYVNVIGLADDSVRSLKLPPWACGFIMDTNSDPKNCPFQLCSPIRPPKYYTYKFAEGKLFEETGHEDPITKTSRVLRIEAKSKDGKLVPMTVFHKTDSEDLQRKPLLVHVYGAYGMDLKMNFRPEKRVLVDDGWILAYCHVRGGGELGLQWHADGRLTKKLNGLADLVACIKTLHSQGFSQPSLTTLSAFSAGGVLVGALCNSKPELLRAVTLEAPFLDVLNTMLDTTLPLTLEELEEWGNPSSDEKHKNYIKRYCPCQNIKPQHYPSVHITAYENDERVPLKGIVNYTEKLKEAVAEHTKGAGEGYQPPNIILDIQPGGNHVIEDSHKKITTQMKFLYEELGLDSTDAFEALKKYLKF

Compound	inhibition
Cc1cc(C)c2nc(C)cc(NN=Cc3ccc(O)cc3)c2c1	-1%
Cc1ccn2c(Nc3ccc4c(c3)OCO4)c(-c3ccccn3)nc2c1	-41%
CCN1/C(=C/c2ccc3cc(C)ccc3[n+]2CC)Sc2ccccc21	98% (active)
Cc1ccc(OCC(=O)Nc2ccc(N3CCN(C(=O)c4ccco4)CC3)cc2)cc1C	44%
Cc1cc(NN=Cc2ccc(O)cc2)c2cccc(C)c2n1	1%
CN(C)CCN1C(=O)C(O)=C(C(=O)c2cc3ccccc3o2)C1c1ccc(N(C)C)cc1 (stereo not drawn)	-47%
Cc1cc(C)c2nc(N3C(=O)C(O)=C(C(=O)c4ccco4)C3c3ccco3)sc2c1 (stereo not drawn)	45%
CC(C)NC(=O)c1sc(=S)n2c1[nH]c(=O)c1ccc(C(=O)NCCc3ccc(Cl)cc3)cc12	-28%
COc1ccc2c(CC(=O)Nc3ccc(N4CCOCC4)cc3)coc2c1	-44%
CN1CCc2c(sc3c2C(=O)NC(c2cn(Cc4ccccc4)c4ccccc24)N3)C1 (stereo not drawn)	7%
C[n+]1c(-c2ccccc2)sc(S)c1-c1ccccc1	-31%
CC(=O)N1CCN(c2ccc(OC[C@H]3CO[C@](Cn4ccnc4)(c4ccc(Cl)cc4Cl)O3)cc2)CC1	-188%
C#CCOCCOCCOCCNc1nc(N2CCN(C(=O)[C@H](CCCCN)n3cc([C@@H](N)C(C)CC)nn3)CC2)nc(N2CCN(C(=O)[C@H](Cc3cc4ccccc4[nH]3)n3cc([C@@H](N)CC(C)C)nn3)CC2)n1 (stereo partly drawn)	-8%
O=C(C1=C[C@@H](c2ccc(C(F)(F)F)cc2)C[C@@H](OCCCCO)O1)N1CCN(Cc2ccc3c(c2)OCO3)CC1	-20%
Cc1cccc(OCC(=O)Nc2ccc(N3CCN(C(=O)c4ccco4)CC3)cc2)c1	-15%
C#CCOCCOCCOCCNc1nc(N2CCN(C(=O)[C@H](CCCCN)n3cc([C@@H](N)C(C)CC)nn3)CC2)nc(N2CCN(C(=O)[C@H](Cc3cc4ccccc4[nH]3)n3cc([C@@H](N)C(C)CC)nn3)CC2)n1 (stereo partly drawn)	-33%
CC(=O)N1CCN(c2ccc(NCc3cccc4ccccc34)cc2)CC1	-26%
O=C1c2c(O)ccc(O)c2C(=O)c2c(NCCNCCO)ccc(NCCNCCO)c21	-46%
c1ccc(-c2nc(N3CCCCCC3)c3ccccc3n2)nc1	-104%

Compound	inhibition
COc1ccc(N2CCN(CCC(O)c3ccc4ccccc4c3)CC2)cc1 (stereo not drawn)	-79%
Cc1c(NCc2cc(Cl)cc(Cl)c2O)c(=O)n(-c2ccccc2)n1C	-28%
c1ccc(CNc2nc(-c3ccccn3)nc3ccccc23)cc1	-89%
C#CCOCCOCCOCCNc1nc(N2CCN(C(=O)CCCCCCCCCCNC(=O)[C@H](CCCCN)n3cc(C)nn3)CC2)nc(N2CCN(C(=O)CCCCCCCCCCNC(=O)[C@H](CCCN=C(N)N)n3cc(C[C@@H](C)CC)nn3)CC2)n1	-58%
CCCCNc1c(-c2ccc(SC(C)CC)cc2)nc2cnccn12 (stereo not drawn)	-22%
C#CCOCCOCCOCCNc1nc(N2CCN(C(=O)[C@H](CCCCN)n3cc([C@@H](N)CC(C)C)nn3)CC2)nc(N2CCN(C(=O)[C@H](Cc3cc4ccccc4[nH]3)n3cc([C@@H](N)Cc4ccc(O)cc4)nn3)CC2)n1	-71%
COc1ccc(N2CCN(C(=O)c3cn(C4CCCC4)c(=O)c4c3c3ccccc3n4C)CC2)cc1	92% (active)
CN(C)c1ccc(C(CNC(=O)c2ccccc2)c2c[nH]c3ccccc23)cc1 (stereo not drawn)	13%
Cc1ccc(Nc2nc(NCCO)c3ccccc3n2)cc1C	-33%
O=C1NC(Cc2c[nH]c3ccccc23)C(=O)N1Cc1ccc(CN2C(=O)NC(Cc3c[nH]c4ccccc34)C2=O)cc1 (stereo not drawn)	28%
Cc1c(C#N)c(N=CN(C)C)c(C(=O)c2ccc(Br)cc2)n1-c1ccc(Cl)cc1	-59%
CN(C)S(=O)(=O)c1cccc(-c2csc(=Nc3ccccc3)n2CCCN2CCOCC2)c1	-41%
COc1ccc2nc3cc(Cl)ccc3c(Nc3cc(CN4CCCC4)c(O)c(CN4CCCC4)c3)c2n1	-45%
Nc1nn(-c2ccccc2)c(N)c1N=Nc1ccc2c(c1)OCO2	17%
CN(C)c1ccc(N=C/C=C2\N(C)c3ccccc3C2(C)C)cc1	-78%
CC1CC(C)CN(C(=O)c2ccc3c(c2NCCO)C(=O)c2ccccc2C3=O)C1 (stereo not drawn)	7%
c1ccc(N2CCN(c3nc(NCc4ccco4)c4ccccc4n3)CC2)cc1	94% (active)
O=C(CN1CCN(c2ccc(O)cc2)CC1)Nc1cc([N+](=O)[O-])ccc1Cl	-53%
Cc1ccccc1C(=O)N1CCN(c2ccc(NC(=O)CSc3ccc(Cl)cc3)cc2)CC1	-27%
